Laboratory results: PubChem BioAssay (Tox21)
Where “and” joins values, the source holds several entries; their conditions need not be identical. Equal entries are not always repeated. Values without a mark were called inactive. Records with an inconclusive call do not appear. A call without a number means that no potency is given here. Calls of active or inactive are those of the source. Unless noted, the call rests on the fitted dose curve; in most records, active means well fitted curve in the direction sought with a large enough effect in the repeat runs; inconclusive means weak or mixed curves; inactive means no such curve, though single readings can be large; an effect the other way counts as inactive or inconclusive.

Columns and labels:
[1] = qHTS assay to identify small molecule antagonists of the progesterone receptor (PR) signaling pathway - cell viability counter screen (AID 1346798); further: nearly all actives have a fitted effect of over 50% in size; further: potency means the concentration at half of the fitted maximal effect
Summary of the method: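 PR-UAS-bla HEK293T cells in medium with 2% charcoal-stripped FBS were treated with compounds plus R5020 for 16 hr at 37C. Cell viability was then read by CellTiter-Glo luminescence after 30 min at room temperature in the same wells.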

[2] = qHTS assay to identify small molecule agonists of the progesterone receptor (PR) signaling pathway - cell viability counter screen (AID 1346799; calls by dose curve; further: nearly all actives have a fitted effect of over 45% in size; further: potency means the concentration at half of the fitted maximal effect)
Summary of the method: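 PR-UAS-bla HEK293T cells, 3,000 per well in medium with 2% charcoal-stripped FBS, were preincubated 6 hr at 37C, then exposed to compounds for 16 hr; viability was read as CellTiter-Glo luminescence after 30 min at room temperature.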

[3] = qHTS assay to identify small molecule antagonists of the TGF-beta/Smad signaling pathway - cell viability counter screen (AID 1346824); further: nearly all actives have a fitted effect of over 50% in size; further: potency means the concentration at half of the fitted maximal effect
Summary of the method: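 SBE-bla HEK 293T cells were plated overnight at 37 C, then given compounds in DMSO plus TGF-beta1 (added as 0.25 ng/mL solution) for 5 hr. After the bla read, CellTiter-Glo was added to the same wells and luminescence read after 30 min at room temperature.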

[4] = qHTS assay to identify small molecule agonists of the TGF-beta/Smad signaling pathway - cell viability counter screen (AID 1346829); further: nearly all actives have a fitted effect of over 45% in size; further: potency means the concentration at half of the fitted maximal effect
Summary of the method: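 Same-well cytotoxicity: CellTiter-Glo added after the 2 hr room-temperature beta-lactamase substrate step, luminescence measured 30 min later; cells had 5 hr of compound at 37 C.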

[5] = qHTS assay to identify small molecule agonists of the TGF-beta/Smad signaling pathway (AID 1346859; active means well fitted activation curve with a large enough effect in the signal ratio in the repeat runs, not every such curve was filed as active; the % refers to the signal ratio; further: series mostly up to about 77 µM)
Summary of the method: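 HEK 293T cells stably carrying a beta-lactamase reporter driven by the Smad binding element were seeded overnight, exposed to DMSO-dissolved compounds for 5 hr at 37 C, 5% CO2, then loaded with FRET substrate for 2 hr at room temperature.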

[6] = molecular target: Thyrotropin-releasing hormone receptor (Homo sapiens) (UniProt P34981); assay: qHTS assay to identify small molecule antagonists of the thyrotropin-releasing hormone receptor (TRHR) signaling pathway (AID 1346877; active means well fitted inhibition curve with a large enough effect in the repeat runs, not every such curve was filed as active; further: series mostly up to about 51 µM)
Summary of the method: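 Antagonism is measured as suppression of the calcium response to 1 nM TRH in TRHR-HEK293 cells that have been dye-loaded for 2 h at 37 °C after overnight plating. Each compound is tested at 15 concentrations in triplicate.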

[7] = molecular target: Thyrotropin-releasing hormone receptor (Homo sapiens) (UniProt P34981); assay: qHTS assay to identify small molecule agonists of the thyrotropin-releasing hormone receptor (TRHR) signaling pathway (AID 1346891; calls by dose curve; further: series mostly up to about 58 µM)
Summary of the method: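 TRHR-expressing HEK293 cells were plated 18 h at 37 °C/5% CO2, loaded with calcium dye 2 h at 37 °C, then given compound in DMSO; fluorescence was read kinetically for 3 min at 1 s intervals.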

[8] = Human pregnane X receptor (PXR) small molecule agonists, qHTS cell viability counter screen (AID 1346977); further: nearly all actives have a fitted effect of over 50% in size; further: potency means the concentration at half of the fitted maximal effect
Summary of the method: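 PXR-Luc HepG2 cells in medium with 5% charcoal-stripped FBS were pre-incubated 5hr, then exposed to compounds for 24hr at 37C. Viability was read in the same wells by CellTiter-Fluor fluorescence, reagent added after 23hr with a 1hr incubation.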

[9] = Caspase-3/7 induction in HepG2 cells by small molecules, qHTS assay (AID 1346978); further: nearly all actives have a fitted effect of over 15% in size; further: potency means the concentration at half of the fitted maximal effect
Summary of the method: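 Wild-type HepG2 cells (2,000/well) were settled 5 h at 37 C, 5% CO2, then exposed to compounds in DMSO for 17 h. Caspase-3/7 activity was read by luminescence 30 min after adding Caspase-Glo 3/7 reagent at room temperature.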

[10] = molecular target: Progesterone receptor (Homo sapiens) (UniProt P06401); assay: qHTS assay to identify small molecule antagonists of the progesterone receptor (PR) signaling pathway (AID 1346795; active means well fitted inhibition curve with a large enough effect in the signal ratio in the repeat runs, not every such curve was filed as active; the % refers to the signal ratio; further: potency means the concentration at half of the fitted maximal effect)
Summary of the method: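 PR-UAS-bla HEK293T cells carrying a UAS-driven beta-lactamase reporter were plated in medium with 2% charcoal-stripped FBS and rested 6 hr at 37C. Compounds were added with 1 nM R5020 (final) for 16 hr, then FRET substrate loaded 2 hr at room temperature.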

Sequence of Thyrotropin-releasing hormone receptor (Homo sapiens) (P34981 whole entry, looked up): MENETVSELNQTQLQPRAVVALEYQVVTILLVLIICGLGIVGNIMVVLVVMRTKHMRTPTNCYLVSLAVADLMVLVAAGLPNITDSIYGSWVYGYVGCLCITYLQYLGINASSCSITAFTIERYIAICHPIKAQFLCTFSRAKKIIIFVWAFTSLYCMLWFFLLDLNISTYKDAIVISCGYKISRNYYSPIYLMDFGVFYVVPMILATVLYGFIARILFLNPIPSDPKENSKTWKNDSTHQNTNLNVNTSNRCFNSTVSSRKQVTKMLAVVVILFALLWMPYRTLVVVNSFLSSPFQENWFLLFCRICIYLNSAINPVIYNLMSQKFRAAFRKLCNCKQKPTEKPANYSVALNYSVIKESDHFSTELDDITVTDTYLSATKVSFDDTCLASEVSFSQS
Sequence of Progesterone receptor (Homo sapiens) (P06401 whole entry, looked up): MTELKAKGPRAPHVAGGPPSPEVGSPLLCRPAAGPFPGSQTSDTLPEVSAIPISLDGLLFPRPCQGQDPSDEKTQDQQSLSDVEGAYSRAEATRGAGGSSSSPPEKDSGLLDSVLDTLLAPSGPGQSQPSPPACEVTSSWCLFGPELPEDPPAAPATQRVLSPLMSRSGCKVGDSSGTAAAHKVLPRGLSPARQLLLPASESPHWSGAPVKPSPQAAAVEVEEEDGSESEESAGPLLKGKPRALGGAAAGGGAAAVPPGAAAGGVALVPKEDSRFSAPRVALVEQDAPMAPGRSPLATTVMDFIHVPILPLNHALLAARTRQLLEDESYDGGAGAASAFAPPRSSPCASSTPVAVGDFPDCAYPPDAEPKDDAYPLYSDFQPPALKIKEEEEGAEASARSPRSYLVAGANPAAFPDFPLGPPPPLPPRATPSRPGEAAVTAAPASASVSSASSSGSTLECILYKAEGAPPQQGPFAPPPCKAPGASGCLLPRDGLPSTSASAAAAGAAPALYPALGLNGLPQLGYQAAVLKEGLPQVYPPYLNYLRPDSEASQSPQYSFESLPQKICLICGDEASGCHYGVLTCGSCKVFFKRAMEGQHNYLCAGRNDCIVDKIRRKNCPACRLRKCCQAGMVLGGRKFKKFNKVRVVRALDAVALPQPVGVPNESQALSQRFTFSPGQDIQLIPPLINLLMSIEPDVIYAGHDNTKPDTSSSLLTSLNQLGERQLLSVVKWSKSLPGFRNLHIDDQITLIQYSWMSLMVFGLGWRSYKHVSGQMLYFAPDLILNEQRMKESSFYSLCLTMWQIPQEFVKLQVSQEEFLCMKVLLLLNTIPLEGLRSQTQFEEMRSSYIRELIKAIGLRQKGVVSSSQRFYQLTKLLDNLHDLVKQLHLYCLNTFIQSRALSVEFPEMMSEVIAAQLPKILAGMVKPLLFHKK

SMILES: CC(C)(c1cc(Br)c(OCC(Br)CBr)c(Br)c1)c1cc(Br)c(OCC(Br)CBr)c(Br)c1 (configuration not stated)
- Potency [1]: inactive
- Potency [2]: inactive
- Potency [3]: inactive
- Potency [4]: inactive
- Potency [5]: inactive
- Potency [6]: inactive
- outcome [7]: inactive
- Potency [8]: inactive
- Potency [9]: inactive

SMILES: CCCCNS(=O)(=O)c1ccc(C)cc1
- Potency [1]: inactive
- Potency [2]: inactive
- Potency [3]: inactive
- Potency [4]: inactive
- Potency [5]: inactive
- outcome [7]: inactive
- Potency [8]: inactive
- Potency [9]: inactive

SMILES: O=C(O)[C@H](O)[C@@H](O)[C@H](O[C@@H]1O[C@H](CO)[C@H](O)[C@H](O)[C@H]1O)[C@H](O)CO
- Potency [1]: inactive
- Potency [2]: inactive
- Potency [3]: inactive
- Potency [4]: inactive
- Potency [6]: inactive
- outcome [7]: inactive
- Potency [8]: inactive
- Potency [9]: inactive

SMILES: CCc1oc2ccccc2c1C(=O)c1cc(I)c(O)c(I)c1
- Potency [10]: 21.1 µM (active)
- Potency [3]: inactive
- Potency [4]: inactive
- Potency [9]: inactive

SMILES: CCCCCCCCCCCCCC[N+](C)(C)Cc1ccccc1
- Potency [1]: 55.3 µM (active) and 5.96 µM (active)
- Potency [2]: 27.7 µM (active) and 6.68 µM (active) and 12.6 mM (active)
- Potency [3]: 49.7 µM (active)
- Potency [4]: 49.7 µM (active) and 19 µM (active)
- Potency [5]: inactive
- Potency [8]: 55.3 µM (active)
- Potency [9]: 62.1 µM (active)

SMILES: S=c1nccc[nH]1
- Potency [1]: inactive
- Potency [2]: inactive
- Potency [3]: inactive
- Potency [4]: inactive
- Potency [5]: inactive
- Potency [6]: inactive
- outcome [7]: inactive
- Potency [8]: inactive
- Potency [9]: inactive

SMILES: Cc1c(C)c([N+](=O)[O-])c(C(C)(C)C)c([N+](=O)[O-])c1C
- Potency [1]: inactive
- Potency [2]: inactive
- Potency [3]: inactive
- Potency [4]: inactive
- Potency [5]: inactive
- Potency [6]: inactive
- outcome [7]: inactive
- Potency [8]: inactive
- Potency [9]: inactive

SMILES: CCCCCCC1CCCC(=O)O1 (configuration not stated)
- Potency [1]: inactive
- Potency [2]: inactive
- Potency [3]: inactive
- Potency [4]: inactive
- Potency [6]: inactive
- outcome [7]: inactive
- Potency [8]: inactive
- Potency [9]: inactive

SMILES: CCCC(=O)OCCc1ccccc1
- Potency [1]: inactive
- Potency [2]: inactive
- Potency [3]: inactive
- Potency [4]: inactive
- Potency [5]: inactive
- outcome [7]: inactive
- Potency [8]: inactive
- Potency [9]: inactive

SMILES: c1ccc(C(O[C@@H]2CCCN(CCc3ccc4c(c3)OCO4)C2)c2ccccc2)cc1
- Potency [1]: inactive
- Potency [3]: inactive
- Potency [4]: inactive
- Potency [5]: inactive
- Potency [6]: inactive
- outcome [7]: inactive
- Potency [8]: 61.1 µM (active)
- Potency [9]: inactive

SMILES: CC(=O)[C@H]1CC[C@H]2[C@@H]3CCC4=CC(=O)CC[C@]4(C)[C@H]3CC[C@]12C
- Potency [1]: 54.2 µM (active)
- Potency [2]: 60.8 µM (active)
- Potency [8]: inactive
- Potency [9]: inactive
